Laboratory results taken from PubChem BioAssay (NCI).
Compounds without any hit were thinned out: in the full panel of roughly 79,000, 15% have a hit. Rule as the data show it: active = growth inhibition above about 70%; inactive = the rest. Where a SMILES comes first, the peptide text is derived from it. [ ]: non-standard residue; d: D form. The star is where a group is joined. ξ: configuration not given here. Cbz = O=C(OCc1ccccc1)*; ξNva = CCCC(N)C(=O)O

Legend:
[1] = NCI Yeast Anticancer Drug Screen. Data for the rad50 strain (AID 155);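 also: 0% = growth of vehicle-only cultures of the same strain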; conditions: S. cerevisiae rad50 strain growth inhibition; at 50.0 µM; stronger effect = higher value
Outline: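 DNA repair mutant yeast, compound exposure, growth read-out; inhibition is taken relative to vehicle.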

[2] = NCI Yeast Anticancer Drug Screen. Data for the mec2-1 strain (AID 157); conditions: S. cerevisiae mec2-1 strain, at 50.0 µM, stronger effect = higher value
Outline: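 Each compound was tested on mec2-1 yeast, a strain altered in DNA damage repair or cell cycle control. Growth inhibition is reported relative to vehicle.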

[3] = NCI Yeast Anticancer Drug Screen. Data for the sgs1 mgt1 strain (AID 161);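 also: 0% = growth of cultures given vehicle only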; conditions: S. cerevisiae sgs1 mgt1 strain, at 50.0 µM, stronger effect = higher value
Outline: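 Inhibition of yeast growth, normalised to vehicle-treated controls, is reported for a strain bearing genetic alterations in DNA damage repair.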

[4] = NCI Yeast Anticancer Drug Screen. Data for the cln2 rad14 strain (AID 165);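 also: 0% = growth equal to vehicle treated cultures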; conditions: S. cerevisiae cln2 rad14 strain, at 50.0 µM, stronger effect = higher value
Outline: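 Test compounds were added to cln2 rad14 yeast cultures; inhibition of growth was then determined by comparison with vehicle treatment.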

[5] = NCI Yeast Anticancer Drug Screen. Data for the bub3 strain (AID 167); conditions: S. cerevisiae bub3 mutant strain, at 50.0 µM, stronger effect = higher value
Outline: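 In this screen, a yeast mutant lacking normal mitotic checkpoint function is challenged with compound. Relative growth versus vehicle gives the inhibition value.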

[6] = NCI Yeast Anticancer Drug Screen. Data for the mlh1 rad18 strain (AID 175); conditions: S. cerevisiae mlh1 rad18 strain growth inhibition; at 50.0 µM; stronger effect = higher value
Outline: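 Inhibition values reflect reduced growth of mutant yeast versus vehicle-treated controls following compound exposure; the mutations affect DNA damage repair.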

Measured: growth inhibition

Cc1ccc(S(=O)(=O)OCC2=C(COS(=O)(=O)c3ccc(C)cc3)C3c4ccccc4C2c2ccccc23)cc1
inactive: [1] 31.3% | [2] 5.35% | [3] 1.55% | [4] -27.8% | [5] -1.35% | [6] 4.8%

CCOC(=O)C1=C(O)c2ccc(OC)cc2C(=O)C1=O
inactive: [1] -5.5% | [2] -10.5% | [3] 12.7% | [4] 2.05% | [5] -9% | [6] 0.3%

NC(=O)c1cc2ccccc2c2ccccc12
inactive: [1] 0.65% | [2] -23.8% | [3] -15.6% | [4] -33.3% | [5] -1% | [6] -3.85%

CC(C)NCC(O)COc1cccc2ccccc12 (configuration not stated)
inactive: [1] 19.4% | [2] -32.2% | [3] 31.1% | [4] 20.6% | [5] 14.9% | [6] 11.1%

O=C(CCCl)NNC1=NCCCN1
inactive: [1] 2.5% | [2] -14.3% | [3] -15.4% | [4] 23.2% | [5] -4.35% | [6] -0.05%

Cn1c(=O)c2c(ncn2CCSS(=O)(=O)O)n(C)c1=O
inactive: [1] -20.7% | [2] -17.1% | [3] 12.2% | [4] -11.9% | [5] -12% | [6] -28.9%

O=C(NCCCCCCCCCCNC(=O)C12CC3CC(CC(C3)C1)C2)C12CC3CC(CC(C3)C1)C2
inactive: [1] -1.5% | [2] -5.15% | [3] 2.3% | [4] 14.7% | [5] -2.1% | [6] -14.5%

COc1cc(CO)c(CC(=O)NCCCc2ccccc2)cc1OC
inactive: [1] 37.8% | [2] -44.5% | [3] -12.5% | [4] -2.85% | [5] -14.2% | [6] -47.5%

CCCCCC(=O)Nc1cc(S(=O)(=O)O)cc2cc(S(=O)(=O)O)cc(O)c12
inactive: [1] -24.1% | [2] -15.2% | [3] -8.85% | [4] 10.7% | [5] -9.85% | [6] -7.7%

CCOC(=O)c1c(C)nc(C)nc1N
inactive: [1] 0.2% | [2] -2.5% | [3] -9.85% | [4] -41.5% | [5] -22.1% | [6] 2%

N#Cc1cccc(/C=C\C(=O)c2ccccc2)c1
inactive: [1] 22.9% | [2] 8.65% | [3] 5.4% | [4] 17.3% | [5] 61% | [6] 13.9%

CCCC(NC(=O)OCc1ccccc1)C(=O)NCC(=O)O (configuration not stated) (Cbz-[ξNva]-Gly-OH)
inactive: [1] 24.6% | [2] 7.2% | [3] 6.05% | [4] 23.4% | [5] 8.7% | [6] 8.55%

O=C(CCc1nnc2s/c(=C\c3ccc(Cl)cc3Cl)c(=O)n12)Nc1cc(Cl)c(Cl)cc1Cl
inactive: [1] -17.6% | [2] 18.2% | [3] -7.4% | [4] 20.6% | [5] 9.05% | [6] 4.35%

O=C(O)c1cc(Cc2ccc(I)c(C(=O)O)c2)ccc1I
inactive: [1] 20.9% | [2] 2.5% | [3] 32.9% | [4] 29% | [5] -5.75% | [6] 40.5%

CCC(N)(C(=O)O)C(C)C (configuration not stated)
inactive: [1] -25.7% | [2] -8.65% | [3] -12.1% | [4] -0.45% | [5] 8.4% | [6] -3.75%

CCOC(=O)CNC(=O)C(CCSCc1ccccc1)NC(=O)OCc1ccccc1 (configuration not stated)
inactive: [1] -2.75% | [2] 6.55% | [3] 0.3% | [4] 28.6% | [5] 4.45% | [6] 15.2%

COC(=O)C(C)(Cc1ccc2c(c1)nnn2C(C)=O)NC(C)=O (configuration not stated)
inactive: [1] -11.4% | [2] -1.25% | [3] -4.15% | [4] -2.45% | [5] 22.6% | [6] -51.9%

N[C@@H]1CCCC[C@H]1O
inactive: [1] -0.35% | [2] -5.5% | [3] -8.7% | [4] -24.9% | [5] -5.9% | [6] -16.1%

CCCCCCCCCCOC(=O)c1ccccc1O
inactive: [1] -4.95% | [2] -7.15% | [3] 3.1% | [4] -111% | [5] 4.4% | [6] -10.4%

CCCCCCCCCCCCCCCCCCNC(=S)N(C)C
inactive: [1] 18.8% | [2] 0.2% | [3] 8.1% | [4] 1.25% | [5] 38.6% | [6] 5.05%

Cc1cc(O)oc(=O)c1
inactive: [1] -7.7% | [2] -15.1% | [3] -7.2% | [4] -44.4% | [5] 1.85% | [6] -4.85%

COc1cc(C(OC(C)=O)OC(C)=O)c(Cl)c(Cl)c1OC(C)=O
inactive: [1] 16.7% | [2] -2.25% | [3] 9.35% | [4] -5.3% | [5] 12.2% | [6] 18.6%

CCOC(=O)NC(C(F)(F)F)(C(F)(F)F)P(=O)(OC(C)C)OC(C)C
inactive: [1] -23% | [2] -11.6% | [3] -12.4% | [4] 31.1% | [5] 3.65% | [6] 1.65%

CC(O)c1nc2c3ccccc3ccc2n1C (configuration not stated)
inactive: [1] -6.15% | [2] -0.2% | [3] -6.45% | [4] -42.6% | [5] -1.25% | [6] -8.6%

CCCCCNC(=O)Nc1cccc(Cl)c1C
inactive: [1] -1.4% | [2] 6.75% | [3] 3.55% | [4] 11.4% | [5] 16.6% | [6] -20.6%

Cc1c(C(=O)Nc2ccc(Cl)cc2)nc(N)nc1-c1cccc(Cl)c1
inactive: [1] -18.9% | [2] -8.85% | [3] 2.3% | [4] 1.1% | [5] -3.6% | [6] -8.7%

CCN(CC)CCN=C1Nc2ccccc2N(O)N1
inactive: [1] 0.55% | [2] -1.5% | [3] 11.6% | [4] -23.3% | [5] 12.6% | [6] -2.95%

COc1ccc(C(=O)C(c2ccc(OCc3ccccc3)cc2)c2ccc(OCc3ccccc3)cc2)cc1
inactive: [1] 5.4% | [2] -35.8% | [3] -6.35% | [4] 26.9% | [5] -25.7% | [6] -5.55%

CCN(CC)C(=O)COc1ccc(Cl)cc1C(C)C
inactive: [1] -17.9% | [2] -16.8% | [3] 1.35% | [4] -2.45% | [5] 14.9% | [6] -31.4%

O=C(O)c1cc2oc3ccccc3c2cc1O
inactive: [1] 2.4% | [2] -7.5% | [3] 18.6% | [4] 4.4% | [5] 2.4% | [6] 23.3%

CC1(C)CCCN1C(=O)Nc1ccc([N+](=O)[O-])cc1[N+](=O)[O-]
inactive: [1] 4.1% | [2] -7.7% | [3] 5.4% | [4] -12.6% | [5] -4.15% | [6] -14.1%

CCC(CCN(C)C)(OC(C)=O)c1ccccc1 (configuration not stated)
inactive: [1] 10.4% | [2] -0.55% | [3] -3% | [4] 11.7% | [5] 30.9% | [6] -15.8%

Cc1ccc(N=Nc2ccc(C)cc2NC(=S)Nc2ccccc2)cc1
inactive: [1] -11.2% | [2] -0.95% | [3] -12.3% | [4] -20.9% | [5] 7.7% | [6] -8.75%

NC(=O)C1C=Cc2ccccc21 (configuration not stated)
inactive: [1] -6.1% | [2] -19.3% | [3] -18.4% | [4] -14.1% | [5] -16.8% | [6] -35.6%

c1ccc2c(CN3CCN(Cc4c[nH]c5ccccc45)CC3)c[nH]c2c1
inactive: [1] 17.1% | [2] -8.75% | [3] -14.5% | [4] -13.8% | [5] -2.8% | [6] -21.9%

O=C(c1ccc(Cl)cc1Cl)N(/N=C/C=C/c1ccccc1)c1nnc(-c2ccccc2)c(-c2ccccc2)n1
inactive: [1] -17.1% | [2] 8.8% | [3] -21.3% | [4] 32.5% | [5] 2.2% | [6] 13%

Cc1ccc(N2C(=O)CSC2=S)cc1C
inactive: [1] -1.7% | [2] -15.7% | [3] -30% | [4] -38% | [5] -29% | [6] -9.5%
